# Source: PubChem (National Center for Advancing Translational Sciences (NCATS))
# A selection: hits, their analogues and other compounds. The true share with any hit is near 10%.
# HEK cytotox: Cytotoxic Profiling in HEK 293 Cell Line of Diverse Libraries Using Quantitative High-Throughput Screening | HEK 293 viability, ATP luminescence (CellTiter-Glo), 48-72 h | Potency, µM (series often up to 115 µM), for the others: at the top dose activity change, negative = cytotoxicity, usual class: inhibitors | hit rate 6.6% among 94,000; note: % is set by controls: 0 for no effect and ±100 for the full control effect; nearly all actives have a fitted effect of over 60% in size
#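 Pintool-delivered compounds were incubated with HEK 293 cells (250 cells/well) at 37 degree Celsius for 48 or 72 hr. ATP-dependent luminescence (CellTiter-Glo) then reported remaining viable cells.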
# NPR1 antag: Natriuretic polypeptide receptor (hNpr1) antagonism - Primary qHTS. HEK293 hNpr1 GloSensor cGMP, ANP-stimulated luminescence. Potency, µM (series often up to 46.3 µM), inactives show top-dose activity change, negative = inhibition, usual class: inhibitors. hit rate 1.6% among 76,000. AID 1347048, 2019; calls by dose curve; note: % is set by controls: 0 for no effect and ±100 for the full control effect; nearly all actives have a fitted effect of over 60% in size
# Target sequence (P16066 whole entry, looked up): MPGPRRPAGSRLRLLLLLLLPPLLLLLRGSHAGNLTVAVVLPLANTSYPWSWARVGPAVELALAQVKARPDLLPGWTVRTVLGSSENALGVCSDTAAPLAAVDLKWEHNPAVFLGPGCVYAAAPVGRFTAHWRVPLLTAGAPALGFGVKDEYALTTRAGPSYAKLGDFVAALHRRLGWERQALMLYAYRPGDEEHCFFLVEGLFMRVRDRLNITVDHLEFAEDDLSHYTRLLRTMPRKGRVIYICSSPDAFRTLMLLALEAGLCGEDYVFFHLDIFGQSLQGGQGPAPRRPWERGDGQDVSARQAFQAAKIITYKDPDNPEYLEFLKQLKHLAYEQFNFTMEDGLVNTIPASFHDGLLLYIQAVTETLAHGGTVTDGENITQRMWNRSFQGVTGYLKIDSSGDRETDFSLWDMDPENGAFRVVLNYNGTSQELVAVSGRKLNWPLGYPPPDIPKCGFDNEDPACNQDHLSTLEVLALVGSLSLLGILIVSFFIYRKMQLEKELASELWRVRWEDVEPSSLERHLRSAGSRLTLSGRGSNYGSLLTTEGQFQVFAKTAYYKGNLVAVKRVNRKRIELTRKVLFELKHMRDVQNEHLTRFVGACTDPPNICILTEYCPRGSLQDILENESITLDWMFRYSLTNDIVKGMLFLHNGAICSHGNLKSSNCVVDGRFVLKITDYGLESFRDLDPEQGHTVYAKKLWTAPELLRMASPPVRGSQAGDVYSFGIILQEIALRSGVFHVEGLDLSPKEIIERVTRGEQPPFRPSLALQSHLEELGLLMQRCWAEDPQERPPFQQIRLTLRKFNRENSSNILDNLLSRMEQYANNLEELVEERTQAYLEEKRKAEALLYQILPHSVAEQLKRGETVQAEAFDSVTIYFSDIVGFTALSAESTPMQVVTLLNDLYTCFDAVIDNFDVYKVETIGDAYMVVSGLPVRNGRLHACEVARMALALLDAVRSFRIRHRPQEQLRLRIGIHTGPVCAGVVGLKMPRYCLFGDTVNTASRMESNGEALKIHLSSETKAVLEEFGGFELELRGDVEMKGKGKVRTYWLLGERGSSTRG
#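 HEK293 cells stably expressing human Npr1 and cGMP GloSensor pGS-40F, loaded 2 h with 2% GloSensor reagent, given compound 30 min at room temperature. Luminescence read before and 20 min after 0.1 nM hNppA.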
# GPT2 inh: Primary qHTS assay for inhibitors of Glutamate pyruvate transaminase 2 (GPT2); Alanine aminotransferase 2 (Homo sapiens), Q8TD30; Recombinant GPT2, coupled pyruvate oxidase/HRP Amplex Red fluorescence; Potency, µM (doses to about 57.7 µM), inactives show top-dose activity change, negative = inhibition, actives largely listed as inhibitors; hit rate 0.25% among 100,000; AID 1671188, 2021; note: % is set by controls: 0 for no effect and ±100 for the full control effect; nearly all actives have a fitted effect of over 60% in size
#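 Recombinant GPT2 (10ng/uL) with 250uM a-KG and 2mM L-alanine, 30 min at room temperature, in HEPES pH 7.5 buffer. Pyruvate detected by pyruvate oxidase/HRP/Amplex Red fluorescence after 30 min in the dark; AOA (50uM) as positive control.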
# NIH3T3 tox: Cytotoxic Profiling in NIH 3T3 Cell Line of Diverse Libraries Using Quantitative High-Throughput Screening | hit rate 4.3% among 94,000 | NIH 3T3 viability, CellTiter-Glo ATP luminescence, 48-72 h | Potency, µM (titrated, usually from 96.7 µM), for inactives: at the highest dose activity change, negative = cytotoxicity, usual class: inhibitors | AID 1345082, 2018; note: % is set by controls: 0 for no effect and ±100 for the full control effect; nearly all actives have a fitted effect of over 55% in size
#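 Cells were seeded at 400 per well, treated with pin-transferred compound, and kept 48 or 72 hr at 37 °C before CellTiter-Glo addition and luminescence imaging of cellular ATP.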
# FLuc inh-1: Firefly luciferase inhibition profiling of diverse chemical library using quantitative high-throughput screening | purified P. pyralis luciferase, luminescence, biochemical | Potency, µM (series often up to 115 µM), actives largely listed as inhibitors | hit rate 2.5% among 76,000; note: % is set by controls: 0 for no effect and ±100 for the full control effect; nearly all actives have a fitted effect of over 65% in size
#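 Inhibitors were tested against purified firefly luciferase in a biochemical, low-substrate format (both substrates at 10uM) and luminescence measured with a CCD imager.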
# FLuc SDR no ATP: Firefly luciferase (FLuc-C-HiBiT) SDR gain of signal screen - without ATP; shares compounds with FLuc inh-1; Purified FLuc-C-HiBiT, Nano-Glo HiBiT luminescence, no ATP; Potency, µM (series often up to 32.7 µM), for the others: top-dose activation (signal gain), actives largely listed as activators; hit rate 7.8% among 1,300; note: nearly all actives have a fitted effect of over 55% in size
# FLuc SDR ATP: Firefly luciferase (FLuc-C-HiBiT) SDR gain of signal screen - plus ATP. shares compounds with FLuc inh-1. purified FLuc-C-HiBiT + ATP, HiBiT complementation luminescence. AID 1963319, 2024. hit rate 8.7% among 1,300. Potency, µM (series often up to 32.7 µM), for inactives: top-dose activation (gain of signal), usual class: activators;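 note: signal reports ligand binding via conformational change of the enzyme rather than luciferase catalysis; % of control where 0% means no effect; nearly all actives have a fitted effect of over 55% in size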
# FLuc inh-2: Firefly luciferase (FLuc-C-HiBiT) enzymatic inhibition screen - Functional assay; shares compounds with FLuc inh-1; Potency, µM (highest dose often 32.7 µM), for inactives: top-dose activity change, negative = inhibition, hits mostly inhibitors; purified FLuc-C-HiBiT enzyme, luciferin luminescence; hit rate 42% among 1,300; note: % is set by controls: 0 for no effect and ±100 for the full control effect; nearly all actives have a fitted effect of over 70% in size
# The depositor's hits bear a star; i = inactive; ? = inconclusive; . = not tested or not shown; [ ] = another dose, or the depositor's remark. Unless noted, calls come from the whole dose curve; as a rule, active = well fitted curve in the direction sought with a large enough effect; inconclusive = small, poorly fitted or top-dose-only effect, or another doubt; inactive = no such curve, though single readings can be large; an effect the other way counts as inactive or inconclusive. Potency is the fitted concentration of half-maximal effect.
SMILES,HEK cytotox,NPR1 antag,GPT2 inh,NIH3T3 tox,FLuc inh-1,FLuc SDR no ATP,FLuc SDR ATP,FLuc inh-2
Cc1ccc(-n2ncc3c(N4CCCCC4)nc(NCCCO)nc32)cc1,.,.,.,.,.,10%,7%,-10%
O=C(c1ccco1)N1CCC2(CC1)CC(OCC1CC1)CCO2 (stereo not drawn),5%,0%,-10%,i,i,.,.,.
Cc1ncccc1C(=O)N1CCC(Oc2ccc(-c3noc(-c4ccccc4)n3)cc2)C1 (stereo not drawn),?,11µM*,i,?,7.1µM*,19%,13%,?
COc1ccc(NC(=O)N2CCc3c(C(=O)N(C)C)cccc32)cc1,?,4µM*,i,?,0.25µM*,?,0.16µM*,0.11µM*
O=C(O)c1cccc(-c2noc(-c3ccccc3F)n2)c1,.,.,-5%,.,.,11µM*,0.005µM*,0.0062µM*
CCc1nc2c(c(-c3ccc(Cl)cc3)n1)CN(C(=O)COC)CC2,-18%,12%,i,-24%,i,.,.,.
COc1ccc(-c2ccc(C(=O)NCc3cccc(F)c3)cc2)nn1,?,.,.,-25%,.,.,.,.
COc1cccc(CN2CCc3c(cc(C(=O)NCc4ccccn4)n3C)C2)c1,?,2%,3%,?,i,.,.,.
COc1ccc(N2CCN(C3CCCN(CC=C(C)C)C3)CC2)cc1 (stereo not drawn),-7%,-9%,?,-16%,i,.,.,.
c1ccc(-n2ncc3c(N4CCCCC4)ncnc32)cc1,.,.,.,.,.,3.5µM*,?,0.88µM*
Cc1ccccc1[C@H]1C[C@@H](O)[C@@H](O)[C@@H]1NC(=O)c1nc2ccccc2s1,?,-11%[70.6 µM],0%[88.5 µM],?,i,.,.,.
CN1CCN(c2ccc(-c3cccc(NC(=O)C4CCCCC4)c3)nn2)CC1,?,-11%,i,?,14µM*,27%,18%,8.8µM*
COc1ccc(NC(=O)N2CCc3c(C(=O)Nc4ccc5c(c4)OCO5)cccc32)cc1,?,13µM*,i,-21%,2.8µM*,15%,1.2µM*,0.88µM*
Cc1cc(C)cc(NC(=O)C2CCN(C(=O)c3ncn4c3COC(c3ccccc3)C4)CC2)c1 (stereo not drawn),6%,-3%,4%,i,8.9µM*,16%,?,3.1µM*
COCCN1CCNc2cc(-c3cccc(N(C)C)c3)ncc2C1,.,.,.,.,.,31%[49.3 µM],?,16µM*
CC(C)c1ccc(NC(=O)O[C@@H]2CO[C@H]3[C@@H]2OC[C@@H]3NS(=O)(=O)c2cccs2)cc1,?,0%,2%,?,11µM*,16%,10%,?
Cc1noc(C2CC3(CCN(C(=O)c4nn(C)c5ccccc45)CC3)CN2C)n1 (stereo not drawn),-7%,-3%,i,?,i,.,.,.
CCCC(=O)N1CCN(c2nc3ccc(F)cc3s2)CC1,.,.,.,.,.,25%,?,11µM*
COc1cccc(-c2ncc3c(n2)OCCN(Cc2ccc(F)cc2F)C3=O)c1,?,?,-3%[88.5 µM],?,13µM*,13%[49.3 µM],10%[49.3 µM],?
CCc1nc2c(c(-c3ccc(O)cc3)n1)CCN(Cc1ccccc1OC)CC2,?,3%,-15%,?,i,.,.,.
CN(C)CCNC(=O)C[C@@H]1c2nc(NC(=O)c3ccco3)sc2C[C@@H]2[C@](C)(CO)[C@H](O)CC[C@]21C,2%,0%,i,?,i,.,.,.
Cc1noc([C@@H]2CN(C3CCCCCC3)C[C@H]2CO)n1,i,6%,1%,1%,i,.,.,.
O=C(Nc1cccc(Cl)c1)c1cc(-c2ccc3c(c2)OCCO3)on1,.,.,.,.,.,?,?,0.62µM*
O=C(NCc1ccc(Cl)cc1)C1CCN(C(=O)c2ncn3c2COC(c2ccccc2)C3)CC1 (stereo not drawn),-17%,-23%,?,-7%,8.9µM*,14%,?,3.9µM*
CC(C)c1noc(-c2cccn3c(CNC(=O)c4nccc5ccccc45)nnc23)n1,0%,3%,-3%,-17%,i,.,.,.
CC(C)c1noc(-c2nc(-c3ccc4c(c3)OCO4)no2)n1,?,?,i,-24%,3.5µM*,16%,17%,7.9µM*
COc1ccc(Nc2cc(C(=O)NC3CCC(C)CC3)c3ccccc3n2)cc1OC (stereo not drawn),.,.,.,.,.,21%,13%,-4%
Cc1ncc(CC(=O)NCc2ccc3[nH]c(-c4ccccc4F)c(C)c3c2)c(=O)[nH]1,?,0%,i,?,13µM*,18%,15%,?
O=C(c1cccs1)N1CCc2nn(Cc3ccccc3)c(=O)n2CC1,-18%,.,-25%,-20%,.,.,.,.
Cc1ccc(C)c(N2CCN(C(=O)C3CCN(c4nc(-c5ccc(C(C)C)cc5)no4)CC3)CC2)c1,.,.,.,.,.,22%,?,?
